The record followed here is PubChem BioAssay (NCI).

The panel holds about 79,000 compounds, 15% with a hit somewhere; the sample as a whole holds those more often. A number with no mark means an inactive call. The source made the active and inactive calls. Rule as the data show it: active = growth inhibition above about 70%; inactive = the rest.

Test [1] is described as follows: NCI Yeast Anticancer Drug Screen. Data for the rad50 strain (AID 155).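 Also: 0% = growth of vehicle-only cultures of the same strain.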 The following applies: S. cerevisiae rad50 strain growth inhibition; at 50.0 µM; hits give high values. In a few lines: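 Relative growth inhibition (compound vs vehicle) was measured in yeast with a defined repair-gene alteration.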
Test [2] is described as follows: NCI Yeast Anticancer Drug Screen. Data for the mec2-1 strain (AID 157). As to conditions: S. cerevisiae mec2-1 strain, at 50.0 µM, hits give high values. In a few lines: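 Test agents were screened against the mec2-1 yeast strain, with defined DNA repair or cell cycle alteration. Growth was scored as inhibition against vehicle-only controls.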
The nature of test [3]: NCI Yeast Anticancer Drug Screen. Data for the sgs1 mgt1 strain (AID 161).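 Also: 0% = growth of cultures given vehicle only.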 As to conditions: S. cerevisiae sgs1 mgt1 strain, at 50.0 µM, hits give high values. In a few lines:
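Test agents were incubated with a DNA-repair-mutant yeast strain. Growth was then read and compared against vehicle-treated controls.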

A short description of test [4]: NCI Yeast Anticancer Drug Screen. Data for the cln2 rad14 strain (AID 165).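 Also: 0% = growth equal to vehicle treated cultures.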 As to conditions: S. cerevisiae cln2 rad14 strain, at 50.0 µM, hits give high values. Summed up:
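Growth of compound-exposed yeast (cln2 rad14 genotype) measured and expressed as inhibition relative to vehicle.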

Test [5] is described as follows: NCI Yeast Anticancer Drug Screen. Data for the bub3 strain (AID 167). As to conditions: S. cerevisiae bub3 mutant strain, at 50.0 µM, hits give high values. In a few lines: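 Screening used yeast with an engineered genetic alteration affecting cell cycle control. Compound-exposed cultures were compared with vehicle cultures, and reduced growth was taken as inhibition.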

The nature of test [6]: NCI Yeast Anticancer Drug Screen. Data for the mlh1 rad18 strain (AID 175). The following applies: S. cerevisiae mlh1 rad18 strain growth inhibition; at 50.0 µM; hits give high values. Summed up: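 In this whole-cell yeast screen, a strain with altered DNA damage repair is challenged with compound, and its growth is measured against matched vehicle-treated controls.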

With `CC1=C(CN(CC(=O)O)CC(=O)O)C(=O)C(C(C)C)=C/C1=C(\c1ccccc1S(=O)(=O)O)c1cc(C(C)C)c(O)c(CN(CC(=O)O)CC(=O)O)c1C`, the growth inhibition in test [1] is -3.55%; in test [2], -24.8%; in test [3], 11.4%; in test [4], 4.2%; in test [5] it was 0.75%.

Consider `Nc1ccc(S(=O)(=O)N/N=C/c2ccco2)cc1`, for which the growth inhibition was 27.1% in test [1]; -25.1% in test [2]; 2.8% in test [3]; 1.6% in test [4]; -50.5% in test [5].

For the compound `O=C(CC(c1ccccc1)N1CCCCC1)OCC1CCCO1` (stereo not given), the growth inhibition is -0.85% in test [1]; -13.7% in test [2]; -4.1% in test [3]; -44.5% in test [4]; -1.85% in test [5].

Turning to `COC(=O)CCC(=O)c1ccc2c(c1)CCC2`, the growth inhibition in test [1] was -3.25%; in test [2], -26.2%; in test [3], 17.2%; in test [4] it was 3%; in test [5] it was 33.5%.

On to `CCC(=O)Oc1ccc(OCc2ccccc2)cc1`, for which the growth inhibition in test [1] was -28.3%; in test [2], -57.8%; in test [3] it was -31.4%; in test [4], -4%; in test [5], -16.9%.

For `[N-]=[N+]=CC(=O)C1OC1c1ccc2ccccc2c1` (stereo not given), the growth inhibition in test [1] was 0.8%; in test [2], 21.6%; in test [3], 0.8%; in test [4] it was 1.5%; in test [5], 14.3%.

With `CCCC(CCC)(C(=O)O)C(=O)O`, the growth inhibition is -10.3% in test [1]; -25.1% in test [2]; -12.5% in test [3]; 27.5% in test [4]; -17.9% in test [5].

`CN=C(NC#N)NCc1ccccc1`: the growth inhibition in test [1] was 7.05%; in test [2] it was 7.35%; in test [3] it was -2.6%; in test [4], 10.1%; in test [5] it was 20.8%.

For the compound `CCCCCCCCCCCNc1ncnc2[nH]ncc12`, the growth inhibition in test [1] is -8.6%; in test [2], -16.5%; in test [3], 5.3%; in test [4], -0.7%; in test [5], -2.05%.

With `O=C1c2cccc([N+](=O)[O-])c2C(=O)N1c1ncn[nH]1`, the growth inhibition in test [1] was -5.9%; in test [2], -2.15%; in test [3], -21.9%; in test [4], -6.8%; in test [5], -43.4%; in test [6], 0.15%.

Consider `COc1cc2c(-c3cc(OC)c(OC)c(OC)c3)cc(C)[n+](C)c2cc1OC`, for which the growth inhibition was 6.25% in test [1]; -9.2% in test [2]; -2.3% in test [3]; -15% in test [4]; -13.3% in test [5].

As to `Cc1ccc(N=Cc2cc(Br)ccc2O)cc1Cl`, the growth inhibition is 98.6% (active) in test [1]; 99% (active) in test [2]; 99.1% (active) in test [3]; 95% (active) in test [4]; 98.7% (active) in test [5].

`CCCCCCCC(=O)CC(C)C`: the growth inhibition in test [1] was 12.1%; in test [2] it was -11.7%; in test [3], 0.6%; in test [4], -2.5%; in test [5], -21.4%.

In the case of `O=C1CCCNc2c(Br)cc(Br)cc21`, the growth inhibition was 49.2% in test [1]; 24.7% in test [2]; 14.2% in test [3]; 8.6% in test [4]; 46.5% in test [5].

As to `CCCCCCCCCCO`, the growth inhibition in test [1] was -1.6%; in test [2], 4.6%; in test [3], -5.15%; in test [4], 5.45%; in test [5], 3.2%; in test [6] it was -1.6%.

Regarding `Cc1ccc(C)c(NC(=O)Oc2ccc(Cl)cc2Cc2ccccc2)c1`, the growth inhibition in test [1] is 5.35%; in test [2], -3.5%; in test [3] it was 0.05%; in test [4], 11.8%; in test [5], 8.2%; in test [6], 7.1%.

For `CO/N=C1\CC(NC(=O)C(F)(F)F)c2ccsc21` (stereo not given), the growth inhibition in test [1] was 11.6%; in test [2], 6.9%; in test [3] it was 8%; in test [4] it was 13.3%; in test [5], -2.8%; in test [6] it was 38.9%.

In the case of `CCCCOCCOCC(C)O` (stereo not given), the growth inhibition in test [1] is 14.9%; in test [2], 10.2%; in test [3], 37.2%; in test [4], -24.4%; in test [5], -8.4%; in test [6], 2.05%.

`CN(CCN(C)C(=O)CCOS(C)(=O)=O)C(=O)CCOS(C)(=O)=O`: the growth inhibition in test [1] was -3.95%; in test [2] it was -3.05%; in test [3] it was -18.4%; in test [4], 0%; in test [5] it was -25.6%; in test [6], -51.5%.

`[Cl][Sm]([Cl])[Cl]`: the growth inhibition in test [1] was 17.9%; in test [2], -9.7%; in test [3], 8.65%; in test [4], 8.6%; in test [5] it was 27.6%; in test [6] it was 9.6%.

`O=C(c1ccncc1)n1nc(-c2ccccc2)c(N=Nc2ccccc2[N+](=O)[O-])c1-c1ccccc1`: the growth inhibition in test [1] was -1.75%; in test [2] it was -16.8%; in test [3], -9.3%; in test [4] it was 1.65%; in test [5], 30.3%; in test [6], 1%.

With `S=c1nn[nH]n1C1CCCCC1`, the growth inhibition in test [1] is 8.05%; in test [2], -14.3%; in test [3], -1.8%; in test [4] it was 4.1%; in test [5] it was 0.85%; in test [6], 9.95%.

With `CCCNC(=O)/C=C\S(=O)CCC` (stereo not given), the growth inhibition in test [1] was -1.15%; in test [2] it was 2.9%; in test [3], 1.15%; in test [4] it was -16.5%; in test [5] it was 16.9%; in test [6] it was -2.6%.
